# Reference: PubChem BioAssay AID2589 (National Center for Advancing Translational Sciences (NCATS), 2010)
# Calls of active or inactive are those of the source. Calls follow the shape of the dose curve; as a rule, active = well fitted curve in the direction sought with a large enough effect; inactive = no such curve, though single readings can be large or run the other way.
# Molecular target: Lysosomal acid glucosylceramidase (Homo sapiens) (UniProt P04062)
# Assay: qHTS Assay for Inhibitors and Activators of N370S glucocerebrosidase as a Potential Chaperone Treatment of Gaucher Disease: Chaperone Activity in Non-Gauche Fibroblasts After Multi-day Incubation with Compound
# Settings: Wild-type fibroblasts, GC immunofluorescence, 5-day incubation
# Source text: NIH Chemical Genomics Center [NCGC] NIH Molecular Libraries Probe Production Centers Network [MLPCN] MLPCN Grant: MH086442-01 Assay Submitter (PI): Wei Zheng Glucocerebrosidase (GC) catalyzes the hydrolysis of beta-glucocerebroside to glucose and ceramide in lysosomes. Mutations in the glucocerebrosidase gene result in Gaucher disease, an autosomal recessive lysosomal storage disorder. Many of the mutations encountered in patients with Gaucher disease are missense alterations that may cause misfolding, decreased stability and/or mistrafficking of this lysosomal protein. […] These inhibitors include iminosugar analogs and three non-iminosugar inhibitors identified from a previous HTS of 62,000 compounds with the wild type recombinant enzyme. However, the enhancement of enzyme activity by the chaperone action of an enzyme inhibitor must be balanced against the direct inhibition of the enzyme. An enzyme activator could also function as a chaperone by binding to the enzyme and helping to correct its misfolding and mistrafficking. […] This assay attempts to quantitate translocated glucocerebrosidase protein in patient-derived fibroblasts following extended compound incubation. […]
# NCGC Assay Protocol Summary: 1. […] Visualized using a fluorescence microscope and the intensity of fluorescence in the selected areas were calculated. […]
# Sequence of Lysosomal acid glucosylceramidase (Homo sapiens) (P04062 whole entry, looked up): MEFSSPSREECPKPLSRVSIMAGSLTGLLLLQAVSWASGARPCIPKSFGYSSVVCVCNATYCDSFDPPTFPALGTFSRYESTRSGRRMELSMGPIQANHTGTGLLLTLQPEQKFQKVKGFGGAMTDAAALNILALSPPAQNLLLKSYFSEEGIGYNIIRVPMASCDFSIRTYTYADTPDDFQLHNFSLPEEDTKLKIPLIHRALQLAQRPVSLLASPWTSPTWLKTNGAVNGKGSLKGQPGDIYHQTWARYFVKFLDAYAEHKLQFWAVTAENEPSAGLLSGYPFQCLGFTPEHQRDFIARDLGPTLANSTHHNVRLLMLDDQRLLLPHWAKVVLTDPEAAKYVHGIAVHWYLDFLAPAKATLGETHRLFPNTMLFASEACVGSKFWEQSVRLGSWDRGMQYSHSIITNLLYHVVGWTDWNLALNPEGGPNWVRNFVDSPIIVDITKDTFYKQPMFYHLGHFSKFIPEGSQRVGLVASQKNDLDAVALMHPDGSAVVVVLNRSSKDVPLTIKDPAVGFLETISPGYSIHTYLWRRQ
row,SMILES,Potency
1,O=S(=O)(c1ccc2ccccc2c1)N1CCN(c2nc(-c3cccs3)nc3ccccc23)CC1,1260 nM (active)
2,S=C(NCCCc1cnc[nH]1)NCCCN(Cc1ccc(Cl)c(Cl)c1)c1ccc(Br)cn1,708 nM (active)
